Shown are actives, neighbours in structure and some others; about 0.95% of the full set was active somewhere.
RE007 growth inh: less growth of the S. pombe RE007 Vpr strain; S. pombe RE007 Vpr strain, BacTiter-Glo ATP luminescence, 24 h; Potency, µM (doses to about 92.2 µM), hits mostly inhibitors; actives 0.21% (n = 360,000); AID 651644; active = well fitted falling curve with a large enough effect; inconclusive = small, poorly fitted or top-dose-only effect; inactive = no such curve, though single readings can be large or run the other way; note: nearly all actives have a fitted effect of over 50% in size
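Fission yeast RE007 carrying one integrated HIV-1 vpr copy, seeded at OD 0.01 in PMG+AL medium with 23 nL pinned compound. Grown 24 h at 30 degrees; viability read by BacTiter-Glo luminescence after 5 min.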
TbPYK inhibitor: T. brucei pyruvate kinase inhibition. TbPYK enzyme, Kinase-Glo Plus ATP luminescence, 45 min. actives 0.12% (n = 410,000). Q57TT1. Potency, µM (titrated, usually from 76.8 µM), hits mostly inhibitors; note: nearly all actives have a fitted effect of over 50% in size
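Screened from lowest to highest concentration, compounds were pinned into TbPYK/substrate mixtures, and ADP (130 uM final) was added. Plates sat at room temperature for 45 min prior to Kinase-Glo Plus detection by luminescence.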
Giardia FBPA inh-1: inhibitors of Giardia lamblia fructose-1,6-bisphosphate aldolase; Potency, µM (series often up to 59.6 µM), hits mostly inhibitors; actives 0.71% (n = 290,000); purified Giardia FBPA; AID 2451; A8B2U2; note: nearly all actives have a fitted effect of over 55% in size
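Giardia FBPA (40 nM reagent) was preincubated 10 min at RT with compound (up to 57.5 uM final), then substrate plus GAPDH/TPI/NAD/arsenate coupling system with diaphorase/resazurin was added; resorufin fluorescence (525/598 nm) was read after 20 min.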
LmPK inhibitor: inhibitors of Leishmania mexicana pyruvate kinase; AID 1721; purified LmPK, Kinase-Glo ATP luminescence, 1 h; actives 0.37% (n = 290,000); Q27686; Potency, µM (doses to about 57.5 µM), actives largely listed as inhibitors
Target sequence (Q27686 whole entry, looked up): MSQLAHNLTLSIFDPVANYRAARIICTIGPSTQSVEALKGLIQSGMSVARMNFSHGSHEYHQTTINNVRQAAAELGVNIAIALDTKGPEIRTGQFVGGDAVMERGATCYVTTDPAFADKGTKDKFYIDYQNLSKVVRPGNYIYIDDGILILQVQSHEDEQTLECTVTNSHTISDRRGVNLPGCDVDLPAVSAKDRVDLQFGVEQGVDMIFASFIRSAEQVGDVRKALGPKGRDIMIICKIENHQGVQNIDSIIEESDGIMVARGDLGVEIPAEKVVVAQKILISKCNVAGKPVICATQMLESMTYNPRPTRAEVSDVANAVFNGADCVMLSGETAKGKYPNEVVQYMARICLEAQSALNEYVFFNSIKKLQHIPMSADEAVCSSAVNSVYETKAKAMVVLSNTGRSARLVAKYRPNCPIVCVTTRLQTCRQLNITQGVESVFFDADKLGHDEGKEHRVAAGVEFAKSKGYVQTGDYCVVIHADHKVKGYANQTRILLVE
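In 50 mM imidazole pH 7.2 with 7 mM MgCl2, LmPK (0.1 nM) turned over PEP (0.5 mM) and ADP (0.1 mM) for 1 h at room temperature. Luciferase read-out of ATP.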
Giardia growth: blocks growth of Giardia lamblia trophozoites | shares compounds with Giardia FBPA inh-1 | Giardia lamblia trophozoite growth inhibition | Potency, µM (doses to about 57.5 µM), most hits filed as inhibitors | actives 5% (n = 1,500);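 note: trophozoites exposed to compound for 48 h at 37 °C; nearly all actives have a fitted effect of over 70% in size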
Mammal cell tox: counter-screen for Giardia aldolase inhibitors: mammalian cell toxicity. Potency, µM (top dose mostly 57.5 µM), most hits filed as inhibitors. actives 4% (n = 1,500). mammalian cell viability counter-screen, qHTS. AID 2786. shares compounds with Giardia FBPA inh-1;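 note: Chinese hamster ovary cells used as mammalian cytotoxicity surrogate; viability measured as cellular ATP by luminescence; compound exposure lasted 48 h before reading; nearly all actives have a fitted effect of over 60% in size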
Giardia FBPA inh-2: confirmation of Giardia fructose-bisphosphate aldolase inhibitors; shares compounds with Giardia FBPA inh-1; AID 2787; Potency, µM (series often up to 57.5 µM), actives largely listed as inhibitors; purified Giardia aldolase enzyme activity, qHTS; actives 5% (n = 1,500); note: nearly all actives have a fitted effect of over 45% in size
Rabbit FBPA inh: blocks rabbit muscle aldolase in Giardia aldolase selectivity test; shares compounds with Giardia FBPA inh-1; Rabbit muscle FBPA enzyme inhibition, selectivity counter-screen; Potency, µM (series often up to 57.5 µM), actives largely listed as inhibitors; actives 4% (n = 1,500); AID 2794; note: nearly all actives have a fitted effect of over 60% in size
GAPDH counter: counter-screen for Giardia aldolase inhibitors: GAPDH coupling enzyme; AID 2795; shares compounds with Giardia FBPA inh-1; Potency, µM (doses to about 57.5 µM), usual class: inhibitors; actives 6% (n = 1,500); GAPDH coupling enzyme counterscreen, biochemical, qHTS; note: nearly all actives have a fitted effect of over 55% in size
A number is an active result; - = inactive; ? = inconclusive; . = no result given; [ ] = dose if it differs, or a comment. Unless noted, calls come from the whole dose curve; as a rule, active = well fitted curve in the direction sought with a large enough effect; inconclusive = small, poorly fitted or top-dose-only effect, or another doubt; inactive = no such curve, though single readings can be large; an effect the other way counts as inactive or inconclusive.

SMILES	RE007 growth inh	TbPYK inhibitor	Giardia FBPA inh-1	LmPK inhibitor	Giardia growth	Mammal cell tox	Giardia FBPA inh-2	Rabbit FBPA inh	GAPDH counter
CC1=NN(c2ccccc2)C(=O)C1N=Nc1cccc(O)c1 (stereo unspecified)	-	-	10µM	-	?	-	-	-	-
c1ccc(NC2=NCCN2CCCC2CCCCC2)cc1	-	-	.	.	.	.	.	.	.
S=c1[nH]nc(-c2ccn[nH]2)n1-c1ccccc1Cl	-	?	20µM	?	45µM	-	-	-	-
CCN(CCNCC(O)COCc1ccc(Cl)cc1)c1cccc(C)c1 (stereo unspecified)	-	-	22.3µM	-	-	-	-	-	-
O=C(CNCc1ccco1)Nc1cccc(S(=O)(=O)N2CCCCC2)c1	-	-	18µM	-	-[10.4 µM]	-	-	-	-
O=C(Nn1cc(C(=O)Nc2ccc(F)cc2F)c2ccccc2c1=O)c1cnccn1	-	-	18µM	-	?	-	-	-	-
OC(c1cc(F)cc(Cl)c1)c1ncc(-c2ccccc2C(F)(F)F)[nH]1 (stereo unspecified)	-[18.4 µM]	-	.	.	.	.	.	.	.
CCc1nnc(NC(=O)CN2CCN(S(C)(=O)=O)CC2)s1	-	-	?	-	.	.	.	.	.
CSc1ccccc1NC(=O)CN(C)C(=O)CCc1c[nH]c2ccccc12	-	-	.	-	.	.	.	.	.
O=C(c1ccc(Cl)c(NC2=NC3CS(=O)(=O)CC3S2)c1)N1CCN(c2ccc(F)cc2)CC1 (stereo unspecified)	-	-	.	-	.	.	.	.	.
O=S(=O)(c1ccc(F)cc1)N1CCN(CC(O)COc2ccccc2F)CC1 (stereo unspecified)	-	-	28µM	-	?	-	-	-	-
CC1(C)Cc2cccc(OCC(=O)OCc3nnc(-c4ccc([N+](=O)[O-])cc4)o3)c2O1	-	-	.	.	.	.	.	.	.
O=C1Nc2ccccc2-c2nnnn2C1N1CCCCC1 (stereo unspecified)	-	.	.	.	.	.	.	.	.
O=C(O)COc1ccccc1C(Nc1cccnc1)c1cc(Cl)c2cccnc2c1O (stereo unspecified)	-	-	17.7µM	-	-	-	-	-	-
COc1ccc2cc3cc(C(=O)NCCN4CCN(Cc5ccccc5)CC4)oc3nc2c1	-	-	-	-	.	.	.	.	.
C(=N\Nc1ccccn1)/c1c[nH]c2ccccc12	-	-	-	-	.	.	.	.	.
COc1cccc(/C=C/C(=O)c2c(O)cc(C)oc2=O)c1O	-	-	-	-	.	.	.	.	.
CCOC(=O)c1cnc(-c2ccccc2O)nc1Cl	-	-	20µM	-	?	-	?	?	?
CCN(C(=O)CCc1nc(-c2ccc(C)cc2)no1)c1cccc(Cl)c1	.	-	.	.	.	.	.	.	.
COc1ccc(-c2cc3c(o2)CCCC3OCCN2CCOCC2)cc1 (stereo unspecified)	-	-	.	.	.	.	.	.	.
CCn1c(=O)c(C(=O)CN(C)Cc2cccc(OC)c2OC)c(N)n(Cc2ccccc2)c1=O	-	-	16µM	-	-	-	-	-	-
COc1cc([N+](=O)[O-])c(C)cc1NC(=O)c1ccc(OC)c(OC)c1	-	-	.	.	.	.	.	.	.
O=c1c(O)cccc2cc(O)c(O)c(O)c12	?	-	14.1µM	-	-	-	10.3µM	16.3µM	36.6µM
Cc1ccc(C(=O)Nc2cccc3ccccc23)cc1	-	-	-	-	.	.	.	.	.
Cc1ccc(NC(=O)c2sc(=S)n(-c3cc(C)ccc3F)c2N)cc1	-	-	18µM	-	-	-	-	?	-
SMILES	RE007 growth inh	TbPYK inhibitor	Giardia FBPA inh-1	LmPK inhibitor	Giardia growth	Mammal cell tox	Giardia FBPA inh-2	Rabbit FBPA inh	GAPDH counter
Cc1ccsc1C1C(C#N)=C(N)OC2=C1C(=O)CCC2 (stereo unspecified)	-	-	18µM	-	-	-	-	-	?
c1ccc(Nc2ccc(Nc3ccccc3)cc2)cc1	-	-	.	.	.	.	.	.	.
c1ccc2c(c1)OCC(C1=NCCN1)O2 (stereo unspecified)	-[18.4 µM]	-	-	-	.	.	.	.	.
CCSS(=O)(=O)c1cccc2cccnc12	5.6µM	10µM	16µM	-	-[10.4 µM]	-	-	?	?
Cc1ccc(S(=O)(=O)N2CCOCC2)cc1NC(=O)CNCc1cccnc1	-	-	16µM	-	-[10.4 µM]	-	-	-	-
N#CC(C#N)=C(C#N)c1ccc(Nc2ccccc2)cc1	-	-	22.4µM	-	?	-	-	-	-
O=C(/C=C/c1ccc(Br)cc1)NC(=S)N1C[C@H]2C[C@H](C1)c1cccc(=O)n1C2	-	-	?	-	.	.	.	.	.
C#CCCCO/N=C1/C[C@@H](O)[C@@H](O)[C@@H]2[C@@H]3C(=O)N(C(C)(C)C)C(=O)[C@H]3CC[C@H]12	.	.	-[12.9 µM]	.	.	.	.	.	.
Cn1cccc1CC(=O)N/N=C/c1ccc([N+](=O)[O-])cc1	-	-	-	-	.	.	.	.	.
COc1ccccc1N1CCN(c2ncnc3c2cnn3-c2ccc(C)cc2)CC1	.	-	.	.	.	.	.	.	.
CCN(CC)c1nc(N2CCN(CCO)CC2)nc2ccccc12	-	-	13µM	-	-	-	-	-	-
CC(C)(C)c1cc(Cl)ccc1OCCn1ccnc1	-	-	18µM	-	-	-	-	-	-
COCCNC(=S)NN=C1CCCCCC1	-	-	19.9µM	-	-	-	-	-	-
C/C(=N\NC(=O)c1ccc(Br)o1)c1cc2c(cc1NC(=O)CCC(=O)O)OCO2	-	-	.	-	.	.	.	.	.
O=C(Nc1ccccc1F)c1cnccn1	-	-	-	-	.	.	.	.	.
COCCNC(=O)C1(C)CCCN(CC(=O)c2ccc(OC)cc2)C1 (stereo unspecified)	-	-	.	.	.	.	.	.	.
CCOC(=O)C1CCCN(CCC(=O)Nc2ccc(Br)c(C)c2)C1 (stereo unspecified)	-	-	14µM	-	?	-	-	-	-
O=C(/C=C/c1ccc(Cl)cc1)NC(=S)N1C[C@H]2C[C@H](C1)c1cccc(=O)n1C2	-	-	7.1µM	-	-	-	-	-	-
CCC(=O)Nc1cc(C)c(OC)c(C)c1	-	-	-	-	.	.	.	.	.
Oc1ccccc1CNc1cccc2cccnc12	-	-	6.3µM	-	-	-	-	-	-
CCOC(=O)c1c(-c2ccc(-c3ccccc3)cc2)csc1NC(=O)CCN1CCOCC1	-	-	-	-	.	.	.	.	.
Cc1ccc(NS(=O)(=O)c2cc(NC(=O)c3ccc4c(c3)NC(=O)CS4)ccc2C)c(C)c1	-	?	16µM	-	-	-	-	-	-
CCOC(=O)c1c(-c2ccccc2)csc1NC(=O)C(C)NCCCN1CCOCC1 (stereo unspecified)	-	-	18µM	-	4.5µM	-	-	-	-
N[C@@H](CO)C(=O)NNCc1ccc(O)c(O)c1O	.	-	5µM	.	-	-	?	?	?
